Shown is part of a subset that was picked to be rich in hits.
14-3-3g Raf: 14-3-3 gamma protein interaction modulation; FP, 14-3-3gamma / TMR-pS259-Raf peptide binding; inhibition, % at 40 µM; 0.19% of 160,000 active; AID 422; in the data active = inhibition above about 30%
Target sequence (P61981 whole entry, looked up): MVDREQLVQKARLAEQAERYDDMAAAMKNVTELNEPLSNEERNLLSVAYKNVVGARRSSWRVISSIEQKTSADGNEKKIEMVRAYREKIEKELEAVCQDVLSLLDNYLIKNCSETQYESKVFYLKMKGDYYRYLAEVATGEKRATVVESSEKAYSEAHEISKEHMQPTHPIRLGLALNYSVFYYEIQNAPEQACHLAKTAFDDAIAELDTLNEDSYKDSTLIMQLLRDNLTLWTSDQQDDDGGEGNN
Numbers stand for hits; i = inactive.

SMILES	14-3-3g Raf
COc1ccccc1C1/C(=C(\O)c2ccc(Cl)cc2)C(=O)C(=O)N1CCCn1ccnc1 (centres undefined)	i
CCOc1cc(C2C3=C(CC(C)(C)CC3=O)NC3=C2C(=O)CC(C)(C)C3)ccc1OCc1ccccc1F	i
O=C(CCCC(=O)Nc1ccc(I)cc1)Nc1ccc(I)cc1	i
CC(=O)Oc1ccc2ccccc2c1C=Nc1cc([N+](=O)[O-])ccc1C	87
O=C(Nc1cc(C(=O)N2CCN(c3ccccc3Cl)CC2)ccc1N1CC2CC(C1)c1cccc(=O)n1C2)c1cccc(C(F)(F)F)c1 (centres undefined)	i
Fc1ccccc1C1C=C(c2cccs2)Nc2nnnn21 (centres undefined)	i
CC(=O)N1CCC2(CC1)CC(=O)c1cc(OCC(=O)NCc3ccccn3)ccc1O2	103
O=C1c2cccc3c(Cl)ccc(c23)C(=O)N1c1ccccc1	i
CC(C)CC1CCCC(CC(C)C)N1CCO (centres undefined)	i
CC(=O)c1c(C(C)=O)c(C)n(-c2ccc(C)c(NC(=O)c3ccc(F)cc3)c2)c1C	32
COc1ccc2cc3cc(C(=O)NC(C)CCc4ccccc4)sc3nc2c1 (centres undefined)	i
O=C1CCCC2=C1C(c1cccnc1)c1c(nc(SCc3ccc([N+](=O)[O-])cc3)[nH]c1=O)N2 (centres undefined)	i
O=C(Nc1cccc(C(F)(F)F)c1)c1ccc(NC(=O)c2cccc(Br)c2)cc1	i
Cc1cc(Br)c(O)c(C=Nc2ccc(-c3nc4ncccc4o3)cc2)c1	i
COC(=O)c1ccc2c(=O)n(CC3CCCO3)c(SCC(=O)Nc3cc(C)on3)nc2c1 (centres undefined)	i
O=C1C=C(C(F)(F)F)c2ccc(NC3CCCCC3)c3cccc1c23	131
O=C(O)c1cccnc1SC1CC(=O)N(c2ccc([N+](=O)[O-])cc2)C1=O (centres undefined)	i
CCN(CC)S(=O)(=O)c1ccc(C(=O)Nc2ncc(S(=O)(=O)c3ccc([N+](=O)[O-])cc3)s2)cc1	i
COc1ccc(N2CCN(CCNC(=O)c3cccn4c(=O)c5ccc(Cl)cc5nc34)CC2)cc1	i
CC(C)(C)NC(=O)C(=O)NCc1cccnc1	i
COc1ccc(-n2c(C)ccc2C)nc1	i
O=C(C1CCC1)N1CCc2cc(S(=O)(=O)NCCCN3CCN(c4ccccc4F)CC3)ccc21	31
Cn1c(Cc2ccccc2)nnc1Sc1ccc(C(F)(F)F)cc1[N+](=O)[O-]	i
Clc1cc2c(c3ncccc13)OCN(CC1CCCO1)C2 (centres undefined)	i
O=C(COc1ccc2c(c1)C(=O)CC1(CCCCC1)O2)NCc1ccccn1	i
SMILES	14-3-3g Raf
Cc1cc(O)c(C=Nc2ccc(C(=O)O)cc2)c(C)c1Cl	i
O=C(C1CCC1)N1CCc2cc(S(=O)(=O)NCCCN3CCCCC3)ccc21	i
CCc1cccc(N=Cc2c(O)c(C(=O)Nc3ccccc3)cc3ccccc23)c1	i
COc1ccc(-c2n[nH]c3c2C(c2ccc(OC)cc2)N(c2ccc(Br)cc2)C3=O)cc1 (centres undefined)	i
Cc1ccc(C(=O)NCCNC(=O)c2ccncc2)cc1	i
Cc1ccc(C(C(=O)NC2CCCC2)N2CC(C)CC(C)C2)cc1 (centres undefined)	i
Cc1c(C(=O)NCc2cccs2)oc2ccc(S(=O)(=O)N3CCOCC3)cc12	i
O=C(Nc1cccc(C(F)(F)F)c1)c1ccc(Br)c([N+](=O)[O-])c1	73
Cc1c(C(=O)NCc2ccccn2)oc2ccc(S(=O)(=O)N3CCC(C)CC3)cc12	63
Cc1cccc(C(=O)Nc2cccc(NC(=O)c3ccc(F)cc3)c2)c1	i
COc1ccc(S(=O)(=O)N(CC(=O)Nc2cc(C)ccc2C)c2ccc(C)cc2)cc1	i
CCc1cccc(NC(=O)c2cc3cc4ccc(OC)cc4nc3o2)c1	i
Fc1ccccc1C1C=C(c2cccc(Br)c2)Nc2nc3ccccc3n21 (centres undefined)	i
Cc1cc(Cl)c(C(N)=O)c(Cl)n1	i
COC(=O)C1C(=O)C2=C(CC1C)Nc1ccccc1NC2c1ccc(C)o1 (centres undefined)	i
O=C1c2cccc3c(NCCO)ccc(c23)C(=O)N1CCO	i
CC(=O)Oc1c(-c2ccccc2)c2nc3ccccc3nc2c2ccccc12	33
C=CCn1c(=O)c(C(=O)Nc2nc(C)cs2)c(O)c2ccccc21	i
O=C(Oc1ccc(C2CCCCC2)cc1)c1ccccc1F	31
O=C(CSc1ccc2c3c(cccc13)C(=O)c1ccccc1-2)Nc1ccccc1	i
CC1CC(C)CN(C(=O)CSc2ncccc2C(=O)O)C1 (centres undefined)	i
COc1ccc2nc3sc(C(=O)NCCCN(C)Cc4ccccc4)cc3cc2c1	i
O=C(O)c1cccnc1SC1CC(=O)N(c2ccc(N3CCOCC3)cc2)C1=O (centres undefined)	30
c1coc(-c2cc(C3CCNCC3)[nH]n2)c1	42
O=C1c2cccc(Cl)c2C(=O)c2c1cccc2N1CCOCC1	i
SMILES	14-3-3g Raf
CCCOc1c(Br)cc(C2C3=C(CCCC3=O)N(CC)C3=C2C(=O)CCC3)cc1OCC	i
COc1cccc(CNC(=O)C2CCCN(S(=O)(=O)c3ccc(Br)s3)C2)c1 (centres undefined)	i
Cc1ccc(C=Nc2sc3c(c2C#N)CCC3)cc1	i
CC1=C(C(=O)Nc2ccccc2F)C(c2ccc(C)cc2)C2=C(CC(C)(C)CC2=O)N1 (centres undefined)	i
COc1cccc2cc(-c3cn(-c4ccc(C)cc4C)c(=S)[nH]3)c(=O)oc12	i
CCOC(=O)C1=C(C)NC(C)=C(C(=O)OCC)C1c1ccc(-c2ccccc2Cl)o1	i
CCOC(=O)CCCSc1nc2sc3c(c2c(=O)n1-c1ccccc1)CCCC3	i
CCCOc1ccc(S(=O)(=O)NCc2ccccc2)cc1	i
O=C(Nc1ccc(-c2nc3ccccc3o2)c(O)c1)c1cc([N+](=O)[O-])ccc1Cl	i
COCCCNC(=O)CSc1ccc2c3c(cccc13)C(=O)c1ccccc1-2	105
COC(=O)CC1SC(=O)NC1=Nc1ccc(O)cc1 (centres undefined)	i
O=C(O)c1ccc(NC2=C(N3CCOCC3)C(=O)c3ccccc3C2=O)cc1	56
CSc1ccc(OC(=O)c2ccccc2F)cc1	i
O=C(O)c1cc(-c2ccco2)[nH]n1	i
CCC(C)NC(=O)C1c2ccccc2C(=O)N(CCOC)C1c1ccc(F)cc1 (centres undefined)	i
O=C1c2cccc3c(NCCO)ccc(c23)C(=O)N1c1ccc(Cl)cc1	140
CC(=O)N1CC=C2C(C#N)=C(N)C(C#N)(C#N)[C@H](c3ccoc3)[C@H]2C1	i
CCOC(=O)C1=C(C)N=C2SC(C)C(=O)N2C1c1ccc(OC)cc1 (centres undefined)	i
COc1ccc(/C(O)=C2\C(=O)C(=O)N(CCCn3ccnc3)C2c2ccccc2F)cc1 (centres undefined)	37
COc1ccccc1C1CC(=O)C2=C(C1)NC(C)=C(C(=O)OC1CCCC1)C2c1cc(OC)c(OC)c(OC)c1 (centres undefined)	i
CCc1ccc(N=c2oc3c(C)ncc(COC(C)=O)c3cc2C(=O)Nc2ccc(C)cc2)cc1	i
COc1ccc(C(=O)Nc2cccnc2)cc1OC	47
